Values joined by “and” are separate entries in the source; they are usually repeats but may differ in a detail not shown here. Equal entries are not always repeated. In all, about 5,500 compounds went through this assay and about 2,000 (36%) were called active. Not shown: some 18% with an inconclusive outcome. Cut-off read from the data, not from the text of the source: active = normalized growth mostly below about 0.91 (no sharp cut-off); inconclusive = no clear call, values can overlap the other calls; inactive = mostly above about 0.92. This is one part of the list.
Assay: chemical genetic growth profiling, strain panel (AID 1159580);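 note: tested at 20 µM; growth read once vehicle control cultures reached saturation at 30 °C; 1 = growth at the plate median or of vehicle wells; lower values mean less growth of the strain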
Conditions: S. cerevisiae deletion strains, growth OD

Measured: normalized growth

c1ccc(N=Nc2ccccc2)cc1
inactive: locus YAL021C, strain ccr4, active compounds read low 1.02 | locus YAL026C, strain drs2, active compounds read low 0.998 | locus YAL030W, strain snc1, active compounds read low 0.985 | locus YBL061C, strain skt5, active compounds read low 0.991 | locus YBR009C, strain hhf1, active compounds read low 0.985 | locus YBR021W, strain FUR4, active compounds read low 1.01 | locus YBR023C, strain chs3, active compounds read low 0.99 | locus YBR171W, strain sec66, active compounds read low 0.975 | locus YBR229C, strain ROT2, active compounds read low 1 | locus YBR231C, strain swc5, active compounds read low 0.984 | locus YBR279W, strain paf1, active compounds read low 0.985 | locus YCL011C, strain gbp2, active compounds read low 0.992 | locus YCL016C, strain dcc1, active compounds read low 0.982 | locus YCL029C, strain bik1, active compounds read low 1.03 | locus YCL061C, strain MRC1, active compounds read low 0.993 | locus YCL069W, strain vba3, active compounds read low 0.988 | locus YCR088W, strain abp1, active compounds read low 0.991 | locus YDL005C, strain med2, active compounds read low 0.977 | locus YDL035C, strain GPR1, active compounds read low 0.981 | locus YDL040C, strain nat1, active compounds read low 0.985 | locus YDL074C, strain BRE1, active compounds read low 0.942 | locus YDL101C, strain DUN1, active compounds read low 0.979 | locus YDL134C, strain PPH21, active compounds read low 0.968 | locus YDL185W, strain tfp1, active compounds read low 1.01 | locus YDL192W, strain arf1, active compounds read low 1.03 | locus YDR001C, strain nth1, active compounds read low 0.987 | locus YDR069C, strain doa4, active compounds read low 0.995 | locus YDR101C, strain arx1, active compounds read low 1.02 | locus YDR137W, strain rgp1, active compounds read low 0.911 | locus YDR150W, strain NUM1, active compounds read low 1 | locus YDR159W, strain sac3, active compounds read low 1.01 | locus YDR162C, strain NBP2, active compounds read low 1.01 | locus YDR195W, strain ref2 0.994 | locus YDR297W, strain sur2, active compounds read low 0.987 | locus YDR318W, strain mcm21, active compounds read low 1.02 | locus YDR334W, strain swr1, active compounds read low 0.989 | locus YDR335W, strain msn5, active compounds read low 0.972 | locus YDR388W, active compounds read low 1.03 | locus YDR392W, strain spt3, active compounds read low 0.992 | locus YDR502C, strain sam2, active compounds read low 1.02 | locus YEL003W, strain gim4, active compounds read low 0.996 | locus YEL037C, strain rad23, active compounds read low 0.988 | locus YEL061C, strain CIN8 (second series), active compounds read low 0.976 | locus YEL061C, strain CIN8, active compounds read low 1 | locus YER015W, strain faa2, active compounds read low 0.996 | locus YER016W, strain bim1, active compounds read low 0.992 | locus YER110C, active compounds read low 1.03 | locus YER111C, strain swi4, active compounds read low 0.987 | locus YER155C, strain BEM2 (second series), active compounds read low 0.906 | locus YER155C, strain BEM2, active compounds read low 1.01 | locus YER167W, strain BCK2, active compounds read low 0.998 | locus YFR010W, strain ubp6, active compounds read low 0.99 | locus YGL078C, strain dbp3, active compounds read low 1.02 | locus YGL086W, strain mad1, active compounds read low 1.01 | locus YGL167C, strain pmr1, active compounds read low 0.992 | locus YGL173C, strain kem1, active compounds read low 0.993 | locus YGL227W, strain vid30, active compounds read low 0.992 | locus YGL240W, strain doc1, active compounds read low 0.975 | locus YGL248W, strain PDE1, active compounds read low 0.982 | locus YGL253W, strain hxk2, active compounds read low 0.996 | locus YGR078C, strain PAC10, active compounds read low 0.939 | locus YGR135W, strain pre9, active compounds read low 1.02 | locus YGR229C, strain SMI1, active compounds read low 0.966 | locus YGR252W, strain gcn5, active compounds read low 0.999 | locus YHR013C, strain ard1, active compounds read low 1.07 | locus YHR027C, strain rpn1, active compounds read low 0.987 | locus YHR030C, strain SLT2, active compounds read low 1.01 and 0.972 | locus YHR079C, strain IRE1 (second series), active compounds read low 1.02 | locus YHR079C, strain IRE1, active compounds read low 0.967 | locus YHR094C, strain hxt1, active compounds read low 1.03 | locus YHR129C, strain ARP1, active compounds read low 1 | locus YHR142W, strain chs7, active compounds read low 1.01 | locus YHR200W, strain rpn10, active compounds read low 1.03 | locus YIL066C, strain RNR3, active compounds read low 0.986 | locus YIL073C, strain SPO22, active compounds read low 1.08 | locus YIL125W, strain kgd1, active compounds read low 1.01 | locus YIR030C, strain dcg1, active compounds read low 1.04 | locus YJL092W, strain hpr5, active compounds read low 0.976 | locus YJL095W, strain BCK1 (second series), active compounds read low 0.979 | locus YJL095W, strain BCK1, active compounds read low 0.983 and 0.961 | locus YJL115W, strain asf1, active compounds read low 0.989 | locus YJL129C, strain trk1, active compounds read low 0.969 | locus YJL134W, strain LCB3, active compounds read low 1.01 | locus YJL154C, strain vps35, active compounds read low 0.984 | locus YJL164C, strain tpk1, active compounds read low 0.996 | locus YJL166W, strain qcr8, active compounds read low 0.976 | locus YJL168C, strain set2, active compounds read low 1.02 | locus YJL187C, strain SWE1 (second series), active compounds read low 0.971 | locus YJR043C, strain POL32, active compounds read low 0.996
